Hedgehog inh – Sonic Hedgehog pathway inhibition; Shh-LIGHT2 Gli-luciferase reporter, 30 h; inhibition, % (test concentration not listed); hit rate 2.1% among 22,000;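 active = mean inhibition across valid replicates above about 65%, limit read from the data; inconclusive = mean under the limit, yet half or more replicates past it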;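 note: pathway switched on by Shh-conditioned medium diluted 1 in 25 in low serum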
NOMO-1 viab – STK33 inhibitor candidate reducing NOMO-1 cell viability; hit rate 7.5% among 37,000; NOMO-1 AML viability, CellTiter-Glo luminescence, 72 h; inhibition, % (no concentration beside the values); in the data active = inhibition above about 80%; inconclusive = no clear call, values can overlap the other calls
PD-1 reverse act – activators reversing PD-1 mediated T-cell inhibition; 29,000 tested, under 10 active; AID 2316; activation, % (test concentration not listed); primary human CD4 T cells, PD-L1 beads, CellTiter-Glo 96 h; call rule not given here
MITF inhib – blocks MITF activity; TRPM1 promoter luciferase, luminescence, 24 h; inhibition, % (no concentration beside the values); hit rate 0.28% among 37,000; AID 2240; in the data active = inhibition above about 85%; inconclusive = no clear call, values can overlap the other calls; inactive = below about 68%;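 note: human melanocyte line stably carrying TRPM1 promoter luciferase reporter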
Of the large screens only hits and unclear results are named; the others gave an inactive call; ! = not active in a repeat. In the library only some 8.1% were active in any assay of this set; here they are far more common.

N#CC1=C(N)C(C#N)(C#N)C(c2ccccc2)C2=C1CCCC2 (stereo unspecified)	NOMO-1 viab 88
C[C@@H]1CN([C@H](C)CO)C(=O)c2cc(NS(=O)(=O)c3ccc(Cl)cc3)ccc2O[C@@H]1CN(C)Cc1ccc(Cl)c(Cl)c1	NOMO-1 viab 90 (no result: PD-1 reverse act)
CC(C)=CCc1cc2c(cc1O)O[C@H]1c3ccc(O)c(O)c3OC[C@@H]21	NOMO-1 viab 104.7
COc1ccc(NC(=O)Nc2ccc3c(c2)C(=O)N([C@@H](C)CO)C[C@@H](C)[C@H](CN(C)C(=O)Nc2ccc(C(F)(F)F)cc2)O3)cc1	none
C[C@@H]1CN([C@H](C)CO)C(=O)c2cc(NC(=O)Nc3ccc(F)cc3)ccc2O[C@H]1CN(C)Cc1ccc(C(F)(F)F)cc1	NOMO-1 viab 117
C=C(C)C(=O)O[C@H]1C[C@@]2(C)O[C@@H]2[C@H]2O[C@H]2C(=C)[C@@H](O)[C@H]2OC(=O)C(=C)[C@@H]21	none (no result: NOMO-1 viab, PD-1 reverse act, MITF inhib)
CCOC(=O)c1c(NC(=S)NCc2cc(C)n(C)n2)sc2c1CCCC2	none (no result: Hedgehog inh)
CC(=O)c1cn(CC(=O)Nc2ccccc2)c2ccccc12	none (no result: Hedgehog inh)
c1ccc2cc3c(Nc4ccc(N5CCOCC5)cc4)ccnc3cc2c1	NOMO-1 viab 136.3 (no result: Hedgehog inh)
CCOC(=O)c1ccc(-n2c(C)cc(C=C3C(=O)NC(=S)NC3=O)c2C)cc1	NOMO-1 viab 121.0
O=S(=O)(c1cccc2c(Cl)cccc12)N1CCCNCC1	NOMO-1 viab 89.6
CCN(CC)C(=S)CSc1nc(-c2ccccc2)cc(-c2ccco2)c1C#N	NOMO-1 viab 88.0
C[C@H](CO)N1C[C@H](C)[C@@H](CN(C)S(=O)(=O)c2ccccc2)Oc2ccc(NC(=O)Nc3ccc(C(F)(F)F)cc3)cc2C1=O	MITF inhib inconclusive
Cc1cc(I)ccc1NC(=O)CN(c1ccccc1F)S(C)(=O)=O	none (no result: Hedgehog inh)
CCOC(=O)C1=NNCC1C(=O)OCC (stereo unspecified)	NOMO-1 viab 96.0 (no result: Hedgehog inh)
CCC(=O)OCC(=O)[C@@]1(OC(=O)CC)[C@H](C)CC2C3C([C@@H](O)C[C@@]21C)[C@@]1(C)C=CC(=O)C=C1C[C@H]3Cl (stereo partly specified)	Hedgehog inh 68.2 (no result: PD-1 reverse act)
Oc1c(C(Nc2ccccn2)c2cccc(F)c2)cc(Cl)c2cccnc12 (stereo unspecified)	NOMO-1 viab 113 (no result: Hedgehog inh, PD-1 reverse act)
COC(=O)C1[C@H]2C[C@H]3c4[nH]c5ccccc5c4CCN3C[C@@H]2CC[C@@H]1O (stereo partly specified)	none (no result: PD-1 reverse act)
C[C@@H]1CCCCO[C@@H](CN(C)S(=O)(=O)c2ccc(Cl)cc2)[C@@H](C)CN([C@H](C)CO)C(=O)c2cc(NC(=O)c3ccncc3)ccc2O1	none (no result: PD-1 reverse act)
Cc1c(C(=O)Nc2cnccn2)oc2ccccc12	NOMO-1 viab 112 (no result: Hedgehog inh)
NC(=O)c1ccc(N2CCN(C(c3ccccc3)c3ccccc3)CC2)nc1	NOMO-1 viab 109.2
COc1cccc([C@H]2C(C#N)=C(N)C(C#N)(C#N)C3=CCC(C)C[C@@H]32)c1 (stereo partly specified)	NOMO-1 viab 127
CC(=O)Oc1ccc2occ(C(=O)CCN(C)C)c2c1	NOMO-1 viab 140.4
CCC(=O)[C@@]1(C)[C@H](C)C[C@H]2[C@@H]3CCC4=CC(=O)C=C[C@]4(C)[C@H]3[C@@H](O)C[C@@]21C	Hedgehog inh 64.7 (no result: PD-1 reverse act)
COc1cccc(C2=NN(C(=O)c3onc(-c4ccccc4Cl)c3C)C(c3ccco3)C2)c1 (stereo unspecified)	none (no result: Hedgehog inh)
COc1ccc(NC(=O)Nc2ccc3c(c2)C(=O)N([C@H](C)CO)C[C@@H](C)[C@@H](CN(C)Cc2ccc(Cl)c(Cl)c2)O3)cc1	NOMO-1 viab 98 (no result: Hedgehog inh)
C/C=C/C/C=C/CCC(=O)[C@H]1O[C@H]1C(N)=O	Hedgehog inh 77.9, NOMO-1 viab 113.9, MITF inhib 101.1 (no result: PD-1 reverse act)
C[C@@H]1CN([C@@H](C)CO)C(=O)Cc2cc(N(C)C)ccc2O[C@@H]1CN(C)C(=O)NC1CCCCC1	none (no result: PD-1 reverse act)
C[C@@H]1CCCCO[C@@H](CN(C)C(=O)Nc2ccc(C(F)(F)F)cc2)[C@@H](C)CN([C@H](C)CO)C(=O)c2cc(NS(=O)(=O)c3ccccc3)ccc2O1	Hedgehog inh inconclusive (no result: PD-1 reverse act)
C[C@H]1CN([C@@H](C)CO)C(=O)Cc2cc(NC(=O)Nc3cccc4ccccc34)ccc2O[C@@H]1CN(C)Cc1ccccc1	none
C=C1C(=O)O[C@@H]2C[C@@]3(C)[C@@H](O)C[C@@H](O)C(=C)[C@@H]3C[C@H]12	NOMO-1 viab 83
COc1ccc(CN(C)C[C@H]2Oc3c(NC(=O)Nc4ccc5c(c4)OCO5)cccc3C(=O)N([C@@H](C)CO)C[C@@H]2C)cc1	none
COc1cc(O)c2c(=O)c(OC)c(-c3ccc(OC)c(OC)c3)oc2c1	none
COC(=O)c1cc2c(C)nn(-c3ccccc3)c2s1	none
Cc1c(C(=O)Nc2sc3c(c2C(=O)NCc2ccco2)CCCC3)oc2ccccc12	NOMO-1 viab 106 (no result: Hedgehog inh)
C[C@H]1CN([C@@H](C)CO)C(=O)c2cc(NS(=O)(=O)c3ccccc3)ccc2O[C@@H]1CN(C)Cc1ccc(C(F)(F)F)cc1	none
C[C@@H]1CCCCO[C@H](CN(C)Cc2ccc3c(c2)OCO3)[C@@H](C)CN([C@H](C)CO)C(=O)c2cc(NS(=O)(=O)c3ccc(Cl)cc3)ccc2O1	NOMO-1 viab 87
Cc1noc(C)c1S(=O)(=O)N(C)C[C@H]1OCCCC[C@@H](C)Oc2ccc(NC(=O)Nc3ccc(C(F)(F)F)cc3)cc2C(=O)N([C@H](C)CO)C[C@@H]1C	NOMO-1 viab 104
COc1ccc(NC(=O)Nc2ccc3c(c2)C(=O)N([C@H](C)CO)C[C@H](C)[C@H](CN(C)S(=O)(=O)c2cn(C)cn2)OCCCC[C@@H](C)O3)cc1	none
C[C@H]1CN([C@@H](C)CO)C(=O)c2cc(N(C)C)ccc2O[C@@H]1CN(C)S(=O)(=O)c1ccc(F)cc1	none
Cc1ccc(S(=O)(=O)Nc2cccc3c2O[C@H](CN(C)C(=O)Nc2ccc(C(F)(F)F)cc2)[C@H](C)CN([C@H](C)CO)C3=O)cc1	NOMO-1 viab 90.3
C[C@@H]1CN([C@@H](C)CO)C(=O)c2cccc(NC(=O)C3CCCCC3)c2O[C@@H]1CN(C)Cc1ccc(C(=O)Nc2ccccc2N)cc1	NOMO-1 viab 126.6 (no result: Hedgehog inh)
Cc1cc2ncc(-c3ccccc3)nc2cc1C	none
C[C@H](CO)N1C[C@H](C)[C@H](CN(C)Cc2ccc(C(F)(F)F)cc2)Oc2ccc(NS(=O)(=O)c3ccccc3)cc2C1=O	none
Cc1noc(C)c1NC(=O)Nc1ccc2c(c1)CC(=O)N([C@@H](C)CO)C[C@H](C)[C@H](CN(C)Cc1ccc3c(c1)OCO3)O2	none
Cc1ccc(S(=O)(=O)Nc2cccc3c2O[C@@H](CN(C)C(=O)Nc2ccc(C(F)(F)F)cc2)[C@@H](C)CN([C@H](C)CO)C3=O)cc1	none (no result: PD-1 reverse act)
Cc1noc(C)c1S(=O)(=O)Nc1ccc2c(c1)C(=O)N([C@@H](C)CO)C[C@H](C)[C@H](CN(C)C(=O)Nc1ccc3c(c1)OCO3)O2	none (no result: Hedgehog inh)
Cc1ccc(S(=O)(=O)N(C)C[C@@H]2Oc3c(NC(=O)Nc4ccc5c(c4)OCO5)cccc3C(=O)N([C@H](C)CO)C[C@H]2C)cc1	none
CCc1nnc(NC(=O)CSc2nc(-c3ccccc3)cc(C(F)(F)F)c2C#N)s1	none
O=C(c1ccccc1)N1CN(C2CCCCC2)Cc2c1sc1c2CCCC1	NOMO-1 viab 115.8
C[C@@H]1CN([C@@H](C)CO)C(=O)Cc2cc(NS(=O)(=O)c3ccccc3)ccc2O[C@@H]1CN(C)C(=O)Nc1ccc(F)cc1	none

Screens deposited in PubChem BioAssay by Broad Institute.
